Data from PubChem BioAssay (NCATS).
Inconclusive results are not listed. Active and inactive are the calls of the source. Unless noted, calls come from the whole dose curve; as a rule, active = well fitted curve in either direction with a large enough effect (not every such curve was filed as active); inconclusive = small, poorly fitted or top-dose-only effect, or another doubt; inactive = flat fitted curve, though single readings scatter.

Molecular target: Glucocorticoid receptor (Homo sapiens) (UniProt P04150)
Sequence (P04150 whole entry, looked up): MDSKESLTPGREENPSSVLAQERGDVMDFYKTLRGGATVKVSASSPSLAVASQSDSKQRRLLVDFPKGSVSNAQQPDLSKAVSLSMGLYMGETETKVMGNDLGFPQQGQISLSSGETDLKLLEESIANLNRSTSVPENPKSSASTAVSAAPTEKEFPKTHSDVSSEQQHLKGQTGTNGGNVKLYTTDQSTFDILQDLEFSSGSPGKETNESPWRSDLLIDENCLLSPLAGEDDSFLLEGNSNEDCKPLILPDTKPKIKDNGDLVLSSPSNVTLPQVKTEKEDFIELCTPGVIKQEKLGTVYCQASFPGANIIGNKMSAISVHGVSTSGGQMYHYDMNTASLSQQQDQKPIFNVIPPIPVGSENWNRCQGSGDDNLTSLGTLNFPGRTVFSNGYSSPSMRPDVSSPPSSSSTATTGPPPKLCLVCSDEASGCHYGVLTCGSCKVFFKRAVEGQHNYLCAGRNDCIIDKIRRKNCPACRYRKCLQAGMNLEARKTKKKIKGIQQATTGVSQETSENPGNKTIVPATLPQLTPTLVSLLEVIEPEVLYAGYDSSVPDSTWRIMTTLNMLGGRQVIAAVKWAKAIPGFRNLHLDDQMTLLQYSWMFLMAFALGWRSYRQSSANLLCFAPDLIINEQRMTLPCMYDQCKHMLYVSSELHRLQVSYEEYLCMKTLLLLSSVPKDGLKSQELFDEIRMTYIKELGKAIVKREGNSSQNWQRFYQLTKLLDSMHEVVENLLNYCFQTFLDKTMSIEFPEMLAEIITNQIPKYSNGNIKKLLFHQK
Assay: GR-EFC Redistribution (AID 451; calls by dose curve; note: potency is the fitted concentration of half-maximal effect)
Settings: CHO-K1 GR-EFC translocation, beta-gal luminescence, 2 h
Procedure, shortened: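 CHO-K1 cells stably expressing nuclear-localized β-gal enzyme acceptor and GR fused C-terminally to the enzyme donor fragment; ligand-driven nuclear translocation restores β-gal by complementation. Compounds titrated up to 46 uM final, 2 h at 37 °C; luminescence read.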

Potency, inactive:
CCC(=O)OCN1C(=O)C=CC1=O > 9.22 µM
CN(C)CCCN1c2ccccc2Sc2cnccc21 > 9.22 µM
Oc1ccc(Cn2c(-c3ccc(O)cc3)nc3ccccc32)cc1 > 9.22 µM
O=C(O)CCc1c2ccc(=O)c(O)c-2oc2c(O)c(O)ccc12 > 9.22 µM
O=c1c[n+](CCCC[n+]2cc(=O)o[nH]2)[nH]o1 > 9.22 µM
O=c1c2ccccc2sc2c(CO)ccc(NCCN3CCCCC3)c12 > 9.22 µM
c1ccc(NCCSc2nc3ccccc3s2)cc1 > 9.22 µM
Cc1cc(SCC(=O)c2ccc(Br)cc2)cc(C)[o+]1 > 9.22 µM
c1ccc([C@H](c2cccc3c2ccc2ccccc23)[C@H](c2ccccc2)c2cccc3c2ccc2ccccc23)cc1 > 9.22 µM
O=C(O)[C@@H](O)[C@@H](O)[C@@H](O)[C@@H](O)c1nc2ccccc2s1 > 9.22 µM
CC(C)NC[C@@H](O)c1ccc(O)c2ncccc12 > 9.22 µM
NCCSc1nc2ccccc2s1 > 9.22 µM
O=C(O)c1ccccc1-c1ccccc1C(=O)Nc1ccc2c(c1)Cc1cc(F)ccc1-2 > 9.22 µM
N/C(=N\O)c1cn([C@@H]2O[C@@H](CO)[C@H](O)[C@@H]2O)c2ncnc(NO)c12 > 9.22 µM
Cn1cnc([N+](=O)[O-])c1SCC(=O)O > 9.22 µM
ON(CCc1ccncc1)Cc1ccccc1 > 9.22 µM
Cc1cccc(C)c1NC(=O)Nc1ccc(S(N)(=O)=O)cc1 > 9.22 µM
C/C(C[n+]1ccccc1)=N\N=C(N)N > 9.22 µM
C[N+](C)(C)c1ncnc2c1ncn2[C@@H]1CCCCO1 > 9.22 µM
O=C(O)CSc1nc2ccccc2[nH]1 > 9.22 µM
Cc1nc2cnc(N3CCNCC3)nc2n(-c2ccccc2)c1=O > 46 µM
N[C@@](CCc1ccccc1)(C(=O)O)c1ccccc1 > 9.22 µM
COCCn1c(=O)c(-c2ccccc2)nc2cnc(Nc3ccccc3)nc21 > 46 µM
CC(=O)N[C@@H]1CONC1=O > 9.22 µM
O=C(O)CSc1ccn(Cc2ccccc2)c1 > 9.22 µM
COc1ccccc1CCn1c(=O)c(-c2ccc(F)cc2)nc2cncnc21 > 46 µM
CC(C)(N)CO[C@H]1C[C@H]2CC[C@@]1(C)C2(C)C > 9.22 µM
CC(C)(C)c1ccc(NS(=O)(=O)c2ccc(N)cc2)cc1 > 9.22 µM
O=C(O)c1nnsc1-c1csnn1 > 9.22 µM
COCCn1c(=O)c(-c2ccc(OC)cc2)nc2cnc(OC)nc21 > 46 µM
NC(N)=NC(N)=Nc1ccc(S(N)(=O)=O)cc1 > 9.22 µM
c1c[nH]c(CN2CCOCC2)n1 > 9.22 µM
CC(C)CSC[C@@H]1O[C@H](n2cnc3c(N)nccc32)[C@H](O)[C@@H]1O > 9.22 µM
CCNc1ncc2nc(C)c(=O)n(Cc3cccc(OC)c3)c2n1 > 46 µM
CC(=O)Nc1nc(NC(C)=O)c2[nH]c(CO)nc2n1 > 9.22 µM

Molecular target: Mitogen-activated protein kinase 10 (Mus musculus) (UniProt Q61831)
Assay: JNK3 AlphaScreen Assay (AID 530);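 note: kinase came from lysate of stimulated human HepG2 cells; signal reports phosphorylation of biotinylated GST-cJun 1-79 at Ser73 with 10 µM ATP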
Settings: JNK3 lysate, c-Jun phosphorylation; series mostly up to 11.4 µM
Procedure, shortened: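 Biotinylated GST-cJun(1-79) served as substrate for JNK3 in HepG2 lysates stimulated with IL-1beta and TNF-alpha. ATP was 10 uM final, pH 7.6. Ser73 phosphorylation was quantified by AlphaScreen (680 nm excitation).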

Potency, inactive:
CCC(=O)OCN1C(=O)C=CC1=O
CN(C)CCCN1c2ccccc2Sc2cnccc21
Oc1ccc(Cn2c(-c3ccc(O)cc3)nc3ccccc32)cc1
O=C(O)CCc1c2ccc(=O)c(O)c-2oc2c(O)c(O)ccc12
N#[N+]c1ccc(Nc2ccccc2)cc1
O=c1c[n+](CCCC[n+]2cc(=O)o[nH]2)[nH]o1
O=c1c2ccccc2sc2c(CO)ccc(NCCN3CCCCC3)c12
c1ccc(NCCSc2nc3ccccc3s2)cc1
Cc1cc(SCC(=O)c2ccc(Br)cc2)cc(C)[o+]1
c1ccc([C@H](c2cccc3c2ccc2ccccc23)[C@H](c2ccccc2)c2cccc3c2ccc2ccccc23)cc1
O=C(O)[C@@H](O)[C@@H](O)[C@@H](O)[C@@H](O)c1nc2ccccc2s1
CC(C)NC[C@@H](O)c1ccc(O)c2ncccc12
NCCSc1nc2ccccc2s1
O=C(O)c1ccccc1-c1ccccc1C(=O)Nc1ccc2c(c1)Cc1cc(F)ccc1-2
N/C(=N\O)c1cn([C@@H]2O[C@@H](CO)[C@H](O)[C@@H]2O)c2ncnc(NO)c12
Cn1cnc([N+](=O)[O-])c1SCC(=O)O
ON(CCc1ccncc1)Cc1ccccc1
Cc1cccc(C)c1NC(=O)Nc1ccc(S(N)(=O)=O)cc1
COc1cc(C2SCCCCCCCCCCSC(c3ccc(O)c(OC)c3)SCCCCCCCCCCS2)ccc1O (stereo not given)
COc1cc(-c2[o+]c3cc(O)cc(O)c3cc2O)cc(O)c1O
CO[C@@H]1/C=C\O[C@]2(C)Oc3c(C)c(O)c4c(O)c(cc(O)c4c3C2=O)NC(=O)/C(C)=C\C=C/[C@H](C)[C@@H](O)[C@H](C)[C@H](O)[C@H](C)[C@H](OC(C)=O)[C@@H]1C
C/C(C[n+]1ccccc1)=N\N=C(N)N
C[N+](C)(C)c1ncnc2c1ncn2[C@@H]1CCCCO1
O=C(O)CSc1nc2ccccc2[nH]1
Cc1nc2cnc(N3CCNCC3)nc2n(-c2ccccc2)c1=O
N[C@@](CCc1ccccc1)(C(=O)O)c1ccccc1
COCCn1c(=O)c(-c2ccccc2)nc2cnc(Nc3ccccc3)nc21
CC(=O)N[C@@H]1CONC1=O
O=C(O)CSc1ccn(Cc2ccccc2)c1
COc1ccccc1CCn1c(=O)c(-c2ccc(F)cc2)nc2cncnc21
CC(C)(N)CO[C@H]1C[C@H]2CC[C@@]1(C)C2(C)C
CC(C)(C)c1ccc(NS(=O)(=O)c2ccc(N)cc2)cc1
O=C(O)c1nnsc1-c1csnn1
COCCn1c(=O)c(-c2ccc(OC)cc2)nc2cnc(OC)nc21
NC(N)=NC(N)=Nc1ccc(S(N)(=O)=O)cc1
c1c[nH]c(CN2CCOCC2)n1
CC(C)CSC[C@@H]1O[C@H](n2cnc3c(N)nccc32)[C@H](O)[C@@H]1O
C[C@@]12CCC(=O)C=C1CC[C@H]1[C@@H]2[C@@H](O)C[C@]2(C)[C@@H]1CC[C@@]2(O)C(=O)CO
CCNc1ncc2nc(C)c(=O)n(Cc3cccc(OC)c3)c2n1
CC(=O)Nc1nc(NC(C)=O)c2[nH]c(CO)nc2n1
